Measured values from the supplement of paper PMC6658780.
Where a name gives a salt, the structure may show the parent alone. ± gives the standard deviation of the averaged measurements.

The compounds below were run on Escherichia coli ATCC BAA-2469 (assay: percent growth inhibition of drug + antibiotic vs DMSO control; higher = more growth inhibition). Details: antibiotic (0.125x MIC): ciprofloxacin; 7 µM.
Method: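 Prestwick drugs tested at 20 uM and 7 uM with an antibiotic at 0.125x MIC (16 mg/L when MIC >128 mg/L) against E. coli ATCC BAA-2469 (NDM-1) in CAMHB, 384-well plates, duplicate runs. Percent growth inhibition was computed from OD600 (24 h minus 0 h) relative to DMSO wells. Drug + DMSO-only wells are also given. […]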
O=C([O-])c1ccccc1-c1c2cc(Br)c(=O)cc-2oc2[c]([Hg+])c([O-])c(Br)cc12.[Na+].[Na+].[OH-] [Merbromin] was tested, and the percent growth inhibition was 0.00817 ± 2.1%. Work on NCC1(CC(=O)O)CCCCC1 [Gabapentin] yielded a percent growth inhibition of 4.43 ± 4.2%.

Same assay, conditions: antibiotic (0.125x MIC): ciprofloxacin; 20 µM
Compound NCC1(CC(=O)O)CCCCC1 [Gabapentin] has a percent growth inhibition of 9.67 ± 14%.

Same assay, conditions: antibiotic (0.125x MIC): gentamicin; 7 µM
With O=C(CCCN1CCC2(CC1)C(=O)NCN2c1ccccc1)c1ccc(F)cc1 [Spiperone] the percent growth inhibition was 7.21 ± 1%. Work on C[C@]12CC[C@H](O)C[C@@H]1CC[C@@H]1[C@@H]2CC[C@]2(C)C(=O)CC[C@@H]12 [Epiandrosterone] yielded a percent growth inhibition of 0.433 ± 1.2%.

Same assay, conditions: antibiotic (0.125x MIC): meropenem; 7 µM
In the case of O=C([O-])c1ccccc1-c1c2cc(Br)c(=O)cc-2oc2[c]([Hg+])c([O-])c(Br)cc12.[Na+].[Na+].[OH-] [Merbromin], the percent growth inhibition is reported as 0.439 ± 4%. In the case of NCC1(CC(=O)O)CCCCC1 [Gabapentin], the percent growth inhibition is reported as -2.95 ± 1.7%.

Same assay, conditions: antibiotic (0.125x MIC): meropenem; 20 µM
Oc1cc(Cl)ccc1Oc1ccc(Cl)cc1Cl [Triclosan] showed a percent growth inhibition of 97 ± 4.5%. CN1[C@@H]2CC[C@H]1C[C@@H](OC(=O)C(CO)c1ccccc1)C2 (some centres undefined) [Atropine sulfate monohydrate] gave a percent growth inhibition of 0.268 ± 1.2%.
